# From PubChem BioAssay
# Rab9 prom act = activators of Rab9 promoter; Huh7 Rab9 promoter-luciferase reporter, luminescence, 24 h; Potency, µM (series often up to 9.22 µM), for the others: top-dose activation, negative = inhibition, actives largely listed as activators; hit rate 2.8% among 320,000; AID 485297; also: % of control where 0% means no effect; nearly all actives have a fitted effect of over 60% in size
#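 Stable Rab9-luc Huh7, 1500 cells/well, 2 h settle; cmpd in DMSO, 24 h, 37 °C/5% CO2; luciferase reagent 10 min RT; luminescence.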
# NPC1 prom act = activators of NPC1 promoter. Huh7 NPC1 promoter luciferase reporter, 24 h. Potency, µM (top dose mostly 9.22 µM), without a hit: top-dose activation, actives largely listed as activators. hit rate 2.4% among 320,000. AID 485313; also: % of control where 0% means no effect; nearly all actives have a fitted effect of over 60% in size
#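 Cells: Huh7 expressing luciferase under the NPC1 promoter, 1500/well. Seeded 2 h, compound added, incubated 24 h at 37 °C. Luciferase reagent, 10 min ambient, then luminescence.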
# FLuc counter = counter-screen for miR-21 project: firefly luciferase inhibitors or activators | purified FLuc, Km substrates, luminescence inhibition | Potency, µM (titrated, usually from 57.5 µM), for inactives: at the highest dose activity change, negative = inhibition, most hits filed as inhibitors | hit rate 6.9% among 360,000;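 also: plate controls were vehicle for no effect and reference inhibitor for full effect; nearly all actives have a fitted effect of over 55% in size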
# Target sequence (P08659 whole entry, looked up): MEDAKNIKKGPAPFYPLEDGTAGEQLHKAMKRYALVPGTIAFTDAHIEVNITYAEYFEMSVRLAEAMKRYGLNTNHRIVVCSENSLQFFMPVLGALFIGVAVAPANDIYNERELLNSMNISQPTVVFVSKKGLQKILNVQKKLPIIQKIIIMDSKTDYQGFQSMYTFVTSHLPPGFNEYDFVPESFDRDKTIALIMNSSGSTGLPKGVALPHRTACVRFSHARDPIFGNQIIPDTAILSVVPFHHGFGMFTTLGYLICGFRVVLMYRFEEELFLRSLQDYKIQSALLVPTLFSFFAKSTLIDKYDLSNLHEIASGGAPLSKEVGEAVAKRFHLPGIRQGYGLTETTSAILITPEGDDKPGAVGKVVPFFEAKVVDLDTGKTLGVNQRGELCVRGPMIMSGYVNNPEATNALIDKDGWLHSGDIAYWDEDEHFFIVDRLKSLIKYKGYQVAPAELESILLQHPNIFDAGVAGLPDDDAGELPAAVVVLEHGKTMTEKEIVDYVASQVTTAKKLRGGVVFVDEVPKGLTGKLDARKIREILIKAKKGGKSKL
#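 Purified P. pyralis luciferase (10nM final) with 10uM D-luciferin and 10uM ATP (Km levels) in 50mM Tris acetate pH 7.5, 10mM Mg acetate, 0.01% Tween-20, 0.05% BSA; qHTS 6-point titration, ~60 µM downward; luminescence read.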
# Luc counter = counter-screen: inhibitors of Kinase-Glo firefly luciferase; Q27757; Kinase-Glo luciferase, ATP luminescence, 8 min; Potency, µM (top dose mostly 38.3 µM), inactives show top-dose activity change, negative = inhibition, most hits filed as inhibitors; hit rate 0.28% among 200,000; also: % is scaled to controls: 0 for no effect and ±100 for the full control effect; nearly all actives have a fitted effect of over 60% in size
#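 Luminescence was the read-out, taken after 8-minute incubation at ambient temperature. Luciferase turned over luciferin with 10 uM ATP in imidazole pH 7.2 buffer containing KCl, MgCl2, Tween 20 and BSA.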
# ELG1 genotoxic = inducers of genotoxicity in HEK293T ELG1-luciferase cells | HEK293T ELG1-luciferase reporter, luminescence, 16 h | hit rate 1.3% among 330,000 | AID 504466 | Potency, µM (titrated, usually from 46 µM), for inactives: at the highest dose activity change, positive = activation, actives largely listed as activators; also: % of control where 0% means no effect; nearly all actives have a fitted effect of over 60% in size
#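 After overnight (16 hr) compound treatment at 37 °C, ELG1-luciferase HEK293T cells were lysed with ONE-Glo; luminescence quantified 30 min later at room temperature.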
# SMN2 splice enh = SMN2 splice variant enhancement; HEK293 SMN2-luciferase splicing reporter, luminescence, 30-36 h; Potency, µM (titrated, usually from 46.1 µM), inactives show at the top dose activity change, positive = activation, hits mostly activators; hit rate 2.8% among 210,000; AID 1458; also: % of control where 0% means no effect; nearly all actives have a fitted effect of over 55% in size
#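 qHTS luciferase splicing reporter: luminescence rises when SMN2 exon 7 is included in transfected HEK293 cells. Compound exposure lasted 30-36 h at 37C, with 4.5 mM final sodium butyrate as control, followed by a ONE-Glo read.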
# An asterisk follows results filed as active; ? = inconclusive; / = not tested or not shown; [ ] = another dose, or the depositor's remark. Most compounds without a hit are left out; they make up all but 7.5% or so of the library. Calls follow the shape of the dose curve; as a rule, active = well fitted curve in the direction sought with a large enough effect; inconclusive = small, poorly fitted or top-dose-only effect, or another doubt; inactive = no such curve, though single readings can be large; an effect the other way counts as inactive or inconclusive. Potency is read from the fitted curve at half-maximal effect.
SMILES,Rab9 prom act,NPC1 prom act,FLuc counter,Luc counter,ELG1 genotoxic,SMN2 splice enh
C/C(=C\c1ccc(N(C)C)cc1)[N+](=O)[O-],-7%,-11%,?,-6%,15%,-17%
CCC12CCN(CCc3ccc(F)cc3)CC1Oc1c(O)cccc12 (stereo unspecified),/,/,12%,/,/,/
CCCCOc1ccc(CN2CCN(CCO)CC2)cc1,7%,9%,-14%,-2%,?,-12%
CN(C)c1ccc(CCN2CCOCC2)cc1,1%,3%,17µM*,/,?,/
O=C(CSc1nnc(NC(=O)c2ccccc2F)s1)NCc1ccc(F)cc1,?,?,12µM*,/,?,/
c1ccc(-c2nc(N3CCOCC3)s[n+]2-c2ccccc2)cc1,-1%,2%,7.6µM*,-2%,13%,12%
NS(=O)(=O)C[C-]1C=C[CH]([Sb-]([Cl])([Cl])([Cl])([Cl])[Cl])C=C1.c1ccncc1 (stereo unspecified),/,/,/,-4%[7.66 µM],/,3%[9.22 µM]
CCOc1ccc2nc(N3CCC(C(=O)Nc4ccc(Br)cc4F)CC3)sc2c1,/,/,15µM*,/,/,13µM*
O=C(c1ccc(Cl)cc1)C1CCCN(Cc2ccon2)C1 (stereo unspecified),-4%,-5%,0%,-2%,1%,/
Nc1ccc(S(=O)(=O)c2ccc(NCN3C(=O)NC(=O)C(=O)C3=O)cc2)cc1,/,/,/,-2%[7.66 µM],/,-13%[9.22 µM]
COc1ccc(-n2c(=S)[nH]c3c(sc(=S)n3-c3ccccc3)c2=O)c(OC)c1,-3%,-7%,11µM*,/,0%,/
CN(C)c1ccc(/C=C/[N+](=O)[O-])cc1,4%,2%,?,-7%,?,11µM*
C/C(=N\NC(=O)c1ccccc1Cl)c1c(O)n(C2CCCCC2)c(=O)[nH]c1=O,-1%,1%,-2%,/,0%,/
O=C(CNC(=O)c1ccc(Cl)cc1)OCC(=O)c1ccc2c(c1)OCCO2,2%,-2%,21µM*,1%,-7%,11%
Cc1ccc(Cn2nc(C(=O)Nc3ccc(Br)cc3)cc2C)cc1,-11%,-13%,9.5µM*,/,21µM*,/
O=C(Nc1ccc(OC(=O)N2CCCCC2)cc1)N1CCOCC1,2%,-5%,4%,-7%,1%,/
CCCCCCOc1ccc(CN2CCN(CCO)CC2)cc1,4µM*,2.2µM*,19µM*,-3%,8.2µM*,15%
O=C(Oc1ccc2ccccc2c1)c1ccco1,5%,-2%,12µM*,-9%,3%,-2%
Cc1ccc(-n2sc3ccccc3c2=O)cc1,?,?,4.8µM*,-13%,?,?
CCN(CC)C(=O)Oc1ccc2ccccc2c1Cl,28%,16%,17µM*,-1%,13%,?
CN(C)c1ccc2c(c1)N=C(c1ccco1)OP2(=S)N1CCOCC1 (stereo unspecified),26%,5%,15µM*,-7%,?,18%
C/C(=N\NC(=O)c1ccccc1O)c1c(O)n(C2CCCCC2)c(=O)[nH]c1=O,-1%,2%,27µM*,/,5%,/
CCCC[N+]12CCC(CC1)C(C(O)(c1ccccc1)c1ccccc1)C2 (stereo unspecified),-9%,-5%,0%,/,-1%,/
COC(=O)[C@@H]1c2cc3c(c(O)c2[C@@H](O)C[C@]1(C)O)C(=O)c1c(O)cc2c(c1C3=O)O[C@H]1O[C@@]2(C)[C@@H](O)[C@H](N(C)C)[C@H]1O,/,/,/,-8%[7.66 µM],/,0%[9.22 µM]
CCOC(=O)c1ccccc1N,/,/,/,/,0%,-7%
C=C(Cl)CCl,/,/,/,/,/,8%
CN(C)c1ccccc1,/,/,/,/,/,-5%
COC(=O)c1ccc(NC(=O)CSc2nc3ccc(N4C(=O)C5C6C=CC(C6)C5C4=O)cc3s2)cc1 (stereo unspecified),-8%,-4%,13µM*,5%,-13%,-104%
CN(C)c1ccc(C(=O)c2ccc(N(C)C)cc2)cc1,-4%,-12%,13µM*,-2%,23µM*,-18%
CN(C)C(=O)Oc1ccc(Cl)c2ccccc12,?,4.5µM*,8%[2.3 µM],-1%,2%,9%
